Values joined by “and” are separate entries in the source; they are usually repeats but may differ in a detail not shown here. Identical values can stand only once. Active and inactive are the calls of the source.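 Rule for the calls, unless noted: active = compounds whose cell count with miR-34 switched on is under 0.7 times the count with it off; inactive = the rest.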

Assay [1] in a line: sensitizers of A549 cells to miR-34 induction, primary screen, imaging, A549 dox-inducible miR-34, nuclei and caspase counts (AID 1347080). To be noted: A549 miR-34 inducible, Hoechst nuclei count, 48 h.
A short description of assay [2]: survival rescue of mitochondrial mutant cells in low glucose, primary screen, MELAS cybrids, Rieske KO mouse fibroblasts, CellTiter-Glo (AID 1508586;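 active = mean z-score across replicates of 1.96 or higher in either the MELAS or the Rieske mutant cell line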;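 note: z relative to plate mean and SD of compound and empty wells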).
Assay [3] concerns the target NAD(+) hydrolase SARM1 (Homo sapiens) (UniProt Q6SZW1). In words: SARM1 TIR NADase inhibitors, cell lysate, NAD-Glo luminescence (AID 1508614;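 active = compound whose remaining NAD level is above about 45 nM, limit read from the data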;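 note: higher remaining NAD means stronger inhibition of SARM1 NADase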). The settings on record: SAM-TIR HEK293T lysate NADase, at 1 µM, stronger effect = higher value.
The target in assay [4] is Mitogen-activated protein kinase 7 (Homo sapiens) (UniProt Q13164). In words: ERK5 transactivation activators in reporter cells, primary screen, cell-based, HTS (AID 1508626;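 active = luciferase signal above three times the same-plate solvent-only control wells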;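 note: luciferase driven by Gal4-ERK5 fusion binding five Gal4 sites before minimal TATA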). The settings on record: HeLa Gal4-ERK5 transactivation, 18 h, at 5 µM, stronger effect = higher value.
Sequence of Mitogen-activated protein kinase 7 (Homo sapiens) (Q13164 whole entry, looked up, the tested form may be a part): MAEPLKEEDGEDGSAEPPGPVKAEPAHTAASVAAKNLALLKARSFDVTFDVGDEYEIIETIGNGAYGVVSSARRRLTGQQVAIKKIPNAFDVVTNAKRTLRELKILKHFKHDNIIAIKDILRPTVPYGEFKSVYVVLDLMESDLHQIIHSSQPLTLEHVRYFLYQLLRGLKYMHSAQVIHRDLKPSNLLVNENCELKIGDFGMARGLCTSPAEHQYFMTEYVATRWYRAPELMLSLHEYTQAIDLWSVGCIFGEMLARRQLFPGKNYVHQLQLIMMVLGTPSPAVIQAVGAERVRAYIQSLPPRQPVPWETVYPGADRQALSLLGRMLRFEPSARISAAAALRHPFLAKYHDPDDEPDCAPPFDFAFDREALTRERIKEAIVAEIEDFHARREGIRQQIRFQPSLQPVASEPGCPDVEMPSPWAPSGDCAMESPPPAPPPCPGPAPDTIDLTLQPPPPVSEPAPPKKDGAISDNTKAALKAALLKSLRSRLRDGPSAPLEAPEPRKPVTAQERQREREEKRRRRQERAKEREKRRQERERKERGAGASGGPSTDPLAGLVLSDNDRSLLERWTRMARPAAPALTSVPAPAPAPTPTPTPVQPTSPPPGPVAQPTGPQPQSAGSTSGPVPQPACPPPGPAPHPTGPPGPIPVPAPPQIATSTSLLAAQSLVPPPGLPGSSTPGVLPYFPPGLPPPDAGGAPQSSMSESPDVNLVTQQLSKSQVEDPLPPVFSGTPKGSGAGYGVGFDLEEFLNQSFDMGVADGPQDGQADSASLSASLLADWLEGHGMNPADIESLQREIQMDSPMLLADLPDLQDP
[5] abbreviates: stronger effect = lower value, cell number ratio, induced over uninduced.
Setting [6] is: measured here: relative caspase fold change +Dox/-Dox.
The mark [7] stands for this setting: measured here: total cells with miR-34 induction, stronger effect = lower value.
Setting [8] is: measured here: total cells without miR-34 induction.
Setting [9] is: MELAS cybrid survival, CellTiter-Glo 48 h, stronger effect = higher value.
Setting [10] is: Rieske KO mouse fibroblast survival, CellTiter-Glo 72 h.

Sequence of NAD(+) hydrolase SARM1 (Homo sapiens) (Q6SZW1 whole entry, looked up, the tested form may be a part): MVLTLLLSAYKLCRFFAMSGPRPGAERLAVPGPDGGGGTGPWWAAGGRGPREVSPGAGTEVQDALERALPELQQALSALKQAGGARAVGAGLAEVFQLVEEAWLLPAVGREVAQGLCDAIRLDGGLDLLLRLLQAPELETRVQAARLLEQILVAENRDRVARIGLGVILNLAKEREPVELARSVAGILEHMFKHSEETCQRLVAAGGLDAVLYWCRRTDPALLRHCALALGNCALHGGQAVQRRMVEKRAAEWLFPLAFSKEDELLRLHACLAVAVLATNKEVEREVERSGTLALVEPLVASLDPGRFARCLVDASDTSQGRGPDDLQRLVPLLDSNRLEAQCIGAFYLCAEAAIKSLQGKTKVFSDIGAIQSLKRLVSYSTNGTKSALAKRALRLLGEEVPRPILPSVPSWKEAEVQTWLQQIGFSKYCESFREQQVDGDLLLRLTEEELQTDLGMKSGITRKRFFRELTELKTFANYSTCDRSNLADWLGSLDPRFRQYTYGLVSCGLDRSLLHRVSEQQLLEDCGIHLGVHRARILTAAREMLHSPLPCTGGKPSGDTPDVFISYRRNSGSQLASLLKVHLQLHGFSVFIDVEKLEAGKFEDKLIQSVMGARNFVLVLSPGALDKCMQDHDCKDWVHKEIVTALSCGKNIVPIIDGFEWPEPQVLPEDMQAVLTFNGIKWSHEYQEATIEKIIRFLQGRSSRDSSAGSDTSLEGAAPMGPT

`CCOc1ccc(NC(C)=O)cc1`: the fold change in assay [1] (setting [5]) is 0.886 (inactive) and 0.916 (inactive); in assay [1] (setting [6]), 1.49 and 0.787 and 3.07. For the same compound, the cell count in assay [1] (setting [7]) is 9560 and 7800 and 11500; in assay [1] (setting [8]), 10800 and 8520 and 12600. Further, the z-score was -0.475 (inactive) and -0.0201 (inactive) in assay [2] (setting [9]); -0.108 and 0.061 in assay [2] (setting [10]). In addition, the remaining NAD in assay [3] is 10 nM (inactive). Also, in assay [4], the luciferase signal was 68 AU (inactive).

Regarding `Cc1c(Nc2ncccc2C(=O)O)cccc1C(F)(F)F`, the fold change is 0.839 (inactive) and 0.931 (inactive) and 0.832 (inactive) in assay [1] (setting [5]); 1.09 and 0.676 and 4.07 in assay [1] (setting [6]). In addition, the cell count was 7890 and 7810 and 10300 in assay [1] (setting [7]); 9410 and 8390 and 12400 in assay [1] (setting [8]). In addition, the z-score in assay [2] (setting [9]) was -0.0893 (inactive) and -0.97 (inactive); in assay [2] (setting [10]), 0.0703 and 0.938. The remaining NAD in assay [3] is 10 nM (inactive). Further, in assay [4], the luciferase signal is 44 AU (inactive).

Take `O=C(O)CCC(=O)Nc1ccc(S(=O)(=O)Nc2nccs2)cc1`: the fold change is 0.889 (inactive) and 0.92 (inactive) in assay [1] (setting [5]); 0.9 and 3.43 in assay [1] (setting [6]). In addition, the cell count in assay [1] (setting [7]) is 8630 and 11000; in assay [1] (setting [8]) it was 9720 and 12000. Also, the z-score in assay [2] (setting [9]) is 0.0389 (inactive); in assay [2] (setting [10]), 0.552. For the same compound, the remaining NAD in assay [3] was 10 nM (inactive). The luciferase signal in assay [4] is 28 AU (inactive).

Consider `CCCCC1C(=O)N(c2ccccc2)N(c2ccc(O)cc2)C1=O` (configuration not stated), for which the fold change in assay [1] (setting [5]) is 0.952 (inactive) and 0.848 (inactive); in assay [1] (setting [6]), 0.53 and 1.48. For the same compound, the cell count is 8300 and 10300 in assay [1] (setting [7]); 8720 and 12100 in assay [1] (setting [8]). The z-score in assay [2] (setting [9]) is -1.46 (inactive); in assay [2] (setting [10]), -1.25. In assay [3], the remaining NAD was 10 nM (inactive). Further, the luciferase signal in assay [4] is 144 AU (inactive).

As to `CC(N)CCCC(C)(C)O` (configuration not stated), the fold change is 0.926 (inactive) in assay [1] (setting [5]) and 1.29 in assay [1] (setting [6]). Besides, the cell count in assay [1] (setting [7]) was determined as 8630; in assay [1] (setting [8]), 9320. In addition, the z-score in assay [2] (setting [9]) is 0.045 (inactive); in assay [2] (setting [10]), 0.396. In addition, the remaining NAD in assay [3] was 10 nM (inactive). For the same compound, the luciferase signal in assay [4] was 160 AU (inactive).

As for `Cc1c(NC(=O)c2cccnc2)c(=O)n(-c2ccccc2)n1C`, the fold change in assay [1] (setting [5]) is 0.892 (inactive); in assay [1] (setting [6]) it was 1.07. Further, the cell count in assay [1] (setting [7]) worked out at 8460; in assay [1] (setting [8]), 9480. In addition, the figures for the z-score in assay [2] (setting [9]) and in assay [2] (setting [10]) were 0.707 (inactive) and 0.58, respectively. Further, the remaining NAD in assay [3] is 10 nM (inactive). Besides, in assay [4], the luciferase signal is 56 AU (inactive).

With `CC[C@]12CCCN3CCc4c(n(c5ccccc45)[C@@](O)(C(=O)OC)C1)[C@@H]32`, the fold change in assay [1] (setting [5]) is 0.85 (inactive); in assay [1] (setting [6]), 1.33. For the same compound, the cell count amounted to 8280 in assay [1] (setting [7]) and 9750 in assay [1] (setting [8]). Also, the values for the z-score in assay [2] (setting [9]) and in assay [2] (setting [10]) were 0.291 (inactive) and -0.0307, respectively. Further, in assay [3], the remaining NAD is 10 nM (inactive). For the same compound, the luciferase signal in assay [4] is 112 AU (inactive).

For `CCCc1ncc(C[n+]2ccccc2C)c(N)n1`, the fold change in assay [1] (setting [5]) was 0.899 (inactive) and 0.934 (inactive) and 0.817 (inactive); in assay [1] (setting [6]), 1.48 and 1.05 and 2.66. For the same compound, the cell count in assay [1] (setting [7]) is 8050 and 8570 and 10100; in assay [1] (setting [8]), 8960 and 9180 and 12400. In addition, the z-score in assay [2] (setting [9]) is -0.137 (inactive) and -0.369 (inactive); in assay [2] (setting [10]), -0.2 and 0.188. Also, the remaining NAD in assay [3] was 10 nM (inactive). Also, the luciferase signal in assay [4] is 52 AU (inactive).

In the case of `NS(=O)(=O)c1cc2c(cc1Cl)NC(CSCc1ccccc1)=NS2(=O)=O`, the fold change in assay [1] (setting [5]) was 0.856 (inactive) and 0.772 (inactive); in assay [1] (setting [6]) it was 1.39 and 1.03. Besides, the cell count in assay [1] (setting [7]) was 8870 and 9840; in assay [1] (setting [8]) it was 10400 and 12800. For the same compound, the z-score is 0.425 (inactive) in assay [2] (setting [9]) and -0.312 in assay [2] (setting [10]). Besides, the remaining NAD in assay [3] was 10 nM (inactive). In addition, the luciferase signal in assay [4] was 88 AU (inactive).
